Measurements taken from the supplement of paper PMC6555819.

Columns and labels:
Assay in all cases: PBM binding z-score (relative to random genomic background probes); higher = stronger binding; sequences stand for … in GC…GCGATTGACAGCGTAGAATGAAGG
[1] = system: FXR:RXRa (NR concentration 270 nM, RXRa partner concentration 90 nM)
Method in brief: (§1)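 For binding z-scores, the reference was random background probes on custom Agilent 4×180K protein-binding microarrays. These arrays were incubated 1 h with ligand-free nuclear receptor dimers in PBS pH 7.4, 2% milk, 0.02% Triton X-100, 1 mM DTT, 0.2 mg/mL BSA and 0.4 mg/ml salmon testes DNA. Fluorescence was scanned after antibody detection of each partner (one per run) and regression-normalized.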

[2] = system: LXRa:RXRa (NR concentration 270 nM, RXRa partner concentration 90 nM)
Method in brief: as §1

[3] = system: LXRa homodimer (NR concentration 270 nM)
Method in brief: as §1

[4] = system: LXRb:RXRa (NR concentration 270 nM, RXRa partner concentration 90 nM)
Method in brief: as §1

[5] = system: LXRb homodimer (NR concentration 270 nM)
Method in brief: as §1

[6] = system: PPARa:RXRa (NR concentration 270 nM, RXRa partner concentration 90 nM)
Method in brief: as §1

[7] = system: PPARg:RXRa 270nM:90nM, anti-RXR (NR concentration 270 nM, RXRa partner concentration 90 nM)
Method in brief: as §1

[8] = system: PPARg:RXRa 30nM:10nM, anti-RXR (NR concentration 30 nM, RXRa partner concentration 10 nM)
Method in brief: as §1

[9] = system: PPARg:RXRa 90nM:30nM, anti-RXR (NR concentration 90 nM, RXRa partner concentration 30 nM)
Method in brief: as §1

[10] = system: PPARg:RXRa DBDmut IVT, anti-RXR (DBD mutation: RXRa K156A/R161A, NR concentration 270 nM, RXRa partner concentration 90 nM)
Method in brief: as §1

[11] = system: PPARg:RXRa IVT, anti-PPARg (NR concentration 270 nM, RXRa partner concentration 90 nM)
Method in brief: as §1

[12] = system: PPARg DBDmut:RXRa IVT, anti-PPARg (DBD mutation: PPARg1 K132A/R137A, NR concentration 270 nM, RXRa partner concentration 90 nM)
Method in brief: as §1

[13] = system: PPARg DBDmut IVT, anti-PPARg (DBD mutation: PPARg1 K132A/R137A, NR concentration 270 nM)
Method in brief: as §1

[14] = system: PPARg homodimer (NR concentration 180 nM)
Method in brief: as §1

[15] = system: PXR:RXRa (NR concentration 270 nM, RXRa partner concentration 90 nM)
Method in brief: as §1

[16] = system: PXR homodimer (NR concentration 270 nM)
Method in brief: as §1

[17] = system: RARa:RXR (NR concentration 270 nM, RXRa partner concentration 90 nM)
Method in brief: as §1

[18] = system: RARa homodimer (NR concentration 270 nM)
Method in brief: as §1

[19] = system: RARb:RXRa (NR concentration 270 nM, RXRa partner concentration 90 nM)
Method in brief: as §1

Sequence	PBM binding z-score [1]	PBM binding z-score [2]	PBM binding z-score [3]	PBM binding z-score [4]	PBM binding z-score [5]	PBM binding z-score [6]	PBM binding z-score [7]	PBM binding z-score [8]	PBM binding z-score [9]	PBM binding z-score [10]	PBM binding z-score [11]	PBM binding z-score [12]	PBM binding z-score [13]	PBM binding z-score [14]	PBM binding z-score [15]	PBM binding z-score [16]	PBM binding z-score [17]	PBM binding z-score [18]	PBM binding z-score [19]
GCTATTAGGTGAAAGGGCAACCGAATGATTCTCG	0.916	1.33	-0.0501	1.25	-0.402	5.57	8.6	8.54	9.84	6.66	6.05	0.769	0.0827	1.6	1.48	0.0465	2.47	0.772	2.48
ATATCTAGGTAAAAGTTCAGTGAATCCCGAGGAT	0.694	1.43	1.24	1.15	0.657	5.76	9.29	9.08	10.4	6	6.34	1.91	1.42	1.87	2.33	1.9	1.6	1.5	2.56
TATACTGGGTCAAAGGCCAGAGTACGAATGTCGA	4.05	3.73	1.34	2.81	1.32	5.52	8.98	8.63	10.2	6.17	7.37	3.19	3.85	5.01	2.33	0.331	3.3	0.721	3.59
TAGCCTAGGTGATTGGGCCAGTATAGTACGCATC	-0.581	-0.692	-0.293	-0.59	-0.51	-0.146	-0.141	-0.21	-0.578	0.598	1.35	-0.207	-0.683	-0.347	-0.55	-0.684	-0.276	-0.504	-0.13
CCTACTGGGCCAAAACGGTCATTGATGCCGATAA	-0.421	-0.427	0.0364	-0.333	-0.867	0.309	0.904	-0.186	0.162	2.93	2.65	0.0613	0.25	0.299	-0.497	-0.344	-0.365	-0.523	0.875
CCTTACGGGTCAGGAGGTTATAGCACGACGAGCG	4.11	3	0.272	2.52	-0.12	4.49	4.07	1.19	2.57	1.26	2.77	0.0175	-0.373	1.97	2.86	0.19	4.14	0.79	3.63
GATTCAGGGTCAGCTAGAGGCCAGAGTATGGAAA	5.24	3.64	-0.0707	3.25	-0.355	5.13	4.14	1.13	3.05	1.78	3.04	0.184	-0.207	2.1	3.77	0.432	4.59	0.68	4.5
CGGACTGGGGCAAAGGTTACCATACTCAGTACGA	1.68	1.67	-0.108	2.34	-0.125	6.02	9.26	9.67	11.7	6.11	6.8	0.377	0.924	1.68	2.76	-0.252	3.88	0.372	2.42
